According to PubChem BioAssay (NCATS):
Results filed as inconclusive are left out. Calls of active or inactive are those of the source. Calls come from the whole dose curve.

target: Atrial natriuretic peptide receptor 1 (Homo sapiens) (UniProt P16066); assay: Natriuretic polypeptide receptor (hNpr1) antagonism - Pilot CMLD screen (AID 1347052); conditions: HEK293 hNpr1 GloSensor cGMP luminescence, ANP-stimulated; series mostly up to 9.22 µM
Procedure: In order to identify small molecular compounds that inhibit the hNpr1 receptor we developed a high-throughput assay to measure inhibition of the guanylate cyclase activity of the receptor. cGMP production was measured using a circular permutated Firefly luciferase (FLuc) enzyme functionally linked to the cGMP binding domain of human phosphodiesterase 5 (GloSensor technology pGS-40F, (Fan, F. et al. 2008). The cGMP-sensor was expressed in human embryonic kidney 293 (HEK-293) cells and FLuc activity was measured after stimulation with hNrp agonist peptide. hNrp agonists activates the receptor's associated guanylyl cyclase (GC) domain producing cGMP which then binds to the GloSensor resulting in FLuc activation, the enzymatic activity of which can be measured as bioluminescence with addition of luciferin substrate.
This assay was initially piloted by testing with a small library of specialty compounds.
PROTOCOL TABLES (as described by Inglese J, Shamu CE and Guy RK. 2007)
SEQUENCE No. (e.g., 1, 2, 3, etc.); […] (e.g., Cells, Incubation, Reagent, etc.); VALUE and DESCRIPTION.
1. Cells. Seed 1500 HEK293 cGMP-sensor cells expressing hNpr1 per well in 4uL into Greiner 1536-well white/solid bottom high base, tissue culture-treated plates.
2. Incubation. Incubate plated cells at 37C in 5% CO2, 95% RH overnight.
3. Reagent. Add 1uL per well GloSensor reagent from Promega (2% final concentration) or CO2 independent media vehicle control to respective columns of Greiner 1536-well plates.
4. Incubation. Incubate plated cells at room temperature for 2 h, protect from light.
5. Compounds. Library compounds and A-71915 control added at 23 nL per well, transferred by Pin Tool.
6. Incubation. Incubate plated cells for 30 min. at room temperature, protect from light.
7. Detector. GloSensor baseline pre-read luminescence measured using CCD-based camera (Viewlux).
8. Compound. Add 1uL of hNppA peptide to 0.1 nM final concentration to stimulate hNpr1 or CO2 independent media as vehicle control.
9. Incubation. Incubate treated cells at room temperature for 20 min., protect from light.
10. Detector. GloSensor post-hNppA luminescence measured using CCD-based camera (Viewlux).
NOTES (numbers refer to Sequence numbers above)
1. HEK293 cells expressing hNpr1 and GIP/pGS-40F grown to 85-95% confluence (48-72 h) in T175 culture flasks (CO2 independent media supplemented with 10% FBS, 1% Pen/Strep antibiotics and 1 ug/mL puromycin). Trypsinize and harvest cells from T175 culture flasks and filter through 40 um cell strainer. Cells counted with Invitrogen Countess (30,000,000 - 50,000,000 cells/flask). Cells diluted to a final concentration of 375 cells/uL in CO2 independent media and a Millipore multidrop used to dispense 1500 cells per well (4uL/well) into 13 1536-well Greiner White/Solid bottom, high base tissue-culture treated (TC) plates and one Aurora 1536-well Black/Clear bottom, low base, TC plate (for visual inspection of cell health throughout the duration of the assay).
2. Cells incubated overnight at ambient temperature, 24 h. at 37C in 95% RH incubator protected from light, covered with metal lid with gas-exchange holes.
3. Prepare GloSensor Reagent (Promega): Reconstitute GloSensor luciferase substrate by adding 8.2mL Hepes buffer to 250mg substrate, mix well, protect from light and stored at -80C. Prepare a fresh 12% GloSensor solution in CO2 independent supplemented plating media (see above). Mix well and store at ambient temperature, protected from light. 1uL 12% GloSensor Luciferase Reagent added (2% final concentration) to respective columns of 13 x 1536-well Greiner plate with BioRaptr, 1uL CO2 independent plating media added to respective columns as vehicle control with BioRaptr.
4. Cells incubated for 2 h. at ambient temperature, protected from light with metal lid with gas-exchange holes.
5. A-71915 stock solution prepared (10 mM in DMSO). […]

Chain of Atrial natriuretic peptide receptor 1 (Homo sapiens) (P16066 whole entry, looked up, the tested form may be a part): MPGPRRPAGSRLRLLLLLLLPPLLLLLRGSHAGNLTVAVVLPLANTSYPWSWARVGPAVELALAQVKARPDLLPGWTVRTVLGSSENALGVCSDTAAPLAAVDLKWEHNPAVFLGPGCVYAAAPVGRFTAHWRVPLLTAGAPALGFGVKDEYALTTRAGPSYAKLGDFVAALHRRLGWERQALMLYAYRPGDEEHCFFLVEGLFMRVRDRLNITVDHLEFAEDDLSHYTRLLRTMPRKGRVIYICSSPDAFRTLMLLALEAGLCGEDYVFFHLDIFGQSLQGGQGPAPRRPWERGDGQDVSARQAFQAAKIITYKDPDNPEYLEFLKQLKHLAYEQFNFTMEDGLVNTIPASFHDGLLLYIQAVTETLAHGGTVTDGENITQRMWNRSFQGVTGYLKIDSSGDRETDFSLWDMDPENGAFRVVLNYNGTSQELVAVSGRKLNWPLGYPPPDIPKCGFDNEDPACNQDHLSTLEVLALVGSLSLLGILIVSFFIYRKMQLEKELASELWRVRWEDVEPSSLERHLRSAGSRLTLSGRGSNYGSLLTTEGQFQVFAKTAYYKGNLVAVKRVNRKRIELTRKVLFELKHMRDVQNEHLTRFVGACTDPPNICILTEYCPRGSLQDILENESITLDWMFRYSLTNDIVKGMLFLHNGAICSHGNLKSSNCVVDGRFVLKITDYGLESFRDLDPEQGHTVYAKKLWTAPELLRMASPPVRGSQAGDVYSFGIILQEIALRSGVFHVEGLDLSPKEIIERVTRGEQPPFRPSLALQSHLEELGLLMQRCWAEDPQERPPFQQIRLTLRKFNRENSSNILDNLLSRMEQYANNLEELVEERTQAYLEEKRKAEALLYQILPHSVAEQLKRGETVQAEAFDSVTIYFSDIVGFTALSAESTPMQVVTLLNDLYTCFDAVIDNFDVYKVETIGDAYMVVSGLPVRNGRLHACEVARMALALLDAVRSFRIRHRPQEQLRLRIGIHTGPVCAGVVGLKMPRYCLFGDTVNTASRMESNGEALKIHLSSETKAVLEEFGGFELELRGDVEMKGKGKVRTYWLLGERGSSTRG

Potency, inactive:
COC(=O)C12CC3(CCC4C5C(C(OCc6ccccc6)C41)C52)OCCO3 (stereo not given), COC(=O)N1C(C)=Cc2ccccc2C1CC(C)=CC(C)=O (stereo not given), COC(=O)CC=C[C@@H](C)[C@H](O)c1ccccc1Br, COc1ccc2c(c1)C(=O)[C@@H](OC(=O)Nc1cc(OC)c(OC)c(OC)c1)[C@H](c1ccc(OC)c(Br)c1)O2, COC(=O)CC1c2ccccc2C(Cc2ccc(OC)cc2)C(C)N1C(=O)OC (stereo not given), CCN1C(=NCCc2c[nH]c3ccccc23)NC(c2cccc(F)c2)C(C(=O)OC)=C1C (stereo not given), CC(=O)OC[C@H]1O[C@H](CCON=C(C)CCC(=O)OC[C@H]2O[C@H](C#Cc3ccccc3)C=C[C@H]2Oc2ccc(C)cc2)C=C[C@H]1OC(C)=O, COC1=C[C@H](C(=O)NC2CCN(Cc3ccccc3)CC2)[C@@]2(C)Cc3ccccc3[C@@H]2CC1=O, C=CCNC(=O)[C@H]1C=C(OC)C(=O)C[C@H](c2ccccc2)[C@H]1C, COCCN1C(=O)NC(CCc2ccccc2)C(C(=O)OC)=C1C (stereo not given), CC(=O)C1=C(C)N(CCC=Cc2ccccc2)C(=O)NC1c1ccccc1 (stereo not given), COCC=CC1=CC2=CC(=O)C(C)(OC(=O)c3cnc4ccccc4n3)C(=O)C2=CN1CCc1c[nH]c2ccccc12 (stereo not given), COC(=O)N[C@@H](C=Cc1ccco1)[C@]1(C(=O)OC)CCCC1=O, C=C(C)C(O)C=Cc1ccc(Br)cc1 (stereo not given), CC#CCN1C(=O)NC(c2ccccc2)C(C(=O)OC)=C1C (stereo not given), COC(=O)CCC(=O)OC1(C)C(=O)C2=COC(c3ccc(OC)cc3)=CC2=C(Br)C1=O (stereo not given), CCCCCCC#C[C@@H]1C=C[C@H](OC(=O)OCC)[C@@H](COC(=O)OCC)O1, COc1ccc([C@]23Cc4c(ccc5ccccc45)[C@H](O2)c2c(cc(-c4ccccc4)oc2=O)O3)cc1, COc1cccc(-c2coc3ccc(Br)cc3c2=O)c1, COCCN1C(=O)N[C@@H](CCc2ccccc2)[C@H](C(=O)OC)[C@H]1C, COc1cc2c(cc1OC)CSC1C(=O)N(C)C(SC2)C(=O)N1C, O=C1CCCC2=C1[C@H]1O[C@](CCCCN3C(=O)c4ccccc4C3=O)(Cc3c1ccc1ccccc31)O2, CCN1C(=O)[C@@H]2[C@H]3[C@H](O)[C@H](O)CC(=NOC[C@@H](C)[C@H](OCc4ccccc4)C(C)C)[C@@H]3CC[C@H]2C1=O, CC(=O)OC[C@H]1O[C@H](C#Cc2ccccc2)C=C[C@H]1O, C#CCN1C(=O)[C@]2(OCCC=C[C@H]2C)c2c(Br)cccc21, COC(=O)C1=C(C(=O)OC)[C@@H]2N(C)c3ccccc3[C@@]23C[C@@H](C(=O)OC)N(C(=O)NCCBr)C3=N1, C=CC1=C2C=C(C3CC3)N(C3CCCC3)C=C2C(=O)C(C)(OC(=O)c2ccco2)C1=O (stereo not given), CC(C)=CCN1C(=O)[C@@]2(CC(C)=CC[C@@H](COc3ccccc3)O2)c2ccccc21, N#CCCCS(=O)(=O)c1nnnn1-c1ccccc1, COC(=O)C1=C(C)N(Cc2ccccc2)C(=NCC2CC2)NC1c1cccc(C(F)(F)F)c1 (stereo not given), COc1cc2c(cc1OC)C1OC(c3ccsc3)(C2)Oc2cc(C)oc(=O)c21 (stereo not given), COC(=O)CCCC1=CC2=C(c3ccccc3)C(=O)C(C)(OC(=O)C3CCCC3)C(=O)C2=CN1c1ccccc1 (stereo not given), COC(=O)C[C@H]1c2ccccc2[C@@H]2C(=C[C@@H](C)[C@H]3C(=O)NC(=O)[C@H]32)N1C(=O)OC, COC(=O)C1=C(C)N(Cc2ccccc2)C(=NCc2cc(OC)c(OC)c(OC)c2)NC1c1cccc(F)c1 (stereo not given), C[C@@H]1C(c2ccccc2)=CC(=O)c2nc3ccccc3cc2[C@@H]1C(=O)N1CCCC1, COC1=C[C@H](C(=O)NCc2ccc(OC)cc2)C(C)C(c2ccccc2)CC1=O (stereo not given in full), COC(=O)N[C@H](C(C(=O)OC)=C(C)NCc1ccccc1)c1cccc(C)c1, C[C@]12C[C@@](C)(C=C1C=Cc1ccccc1)C(=O)C[C@H]2c1ccccc1, CCN1C(=S)NC(c2cccc(C(F)(F)F)c2)C(C(=O)OC)=C1C (stereo not given), COc1ccc2c(c1)O[C@H](c1ccc3c(c1)OCO3)[C@@H](OC(=O)NCCOc1ccccc1)C2=O
